AmpC detergent = blocks E. coli AmpC beta-lactamase in detergent assay | P00811 | AmpC hydrolysis of nitrocefin, absorbance 480 nm, 0.01% Triton | Potency, µM (titrated, usually from 114 µM), for inactives: at the top dose activity change, negative = inhibition, usual class: inhibitors | 0.041% of 370,000 active;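 further: 0% = no-compound wells and -100% = no-enzyme wells; nearly all actives have a fitted effect of over 25% in size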
Target sequence (P00811 whole entry, looked up): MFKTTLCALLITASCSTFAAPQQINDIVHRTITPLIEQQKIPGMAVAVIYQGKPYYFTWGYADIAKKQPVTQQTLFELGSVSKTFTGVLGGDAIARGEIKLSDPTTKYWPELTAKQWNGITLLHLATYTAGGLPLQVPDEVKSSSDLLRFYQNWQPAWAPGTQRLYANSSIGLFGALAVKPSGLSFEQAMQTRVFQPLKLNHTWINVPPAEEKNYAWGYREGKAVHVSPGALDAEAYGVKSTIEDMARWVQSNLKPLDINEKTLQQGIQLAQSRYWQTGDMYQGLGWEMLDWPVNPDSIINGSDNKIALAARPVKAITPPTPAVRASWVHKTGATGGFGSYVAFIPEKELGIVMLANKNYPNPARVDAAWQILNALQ
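20 mM phosphate pH 7.0 + 0.01% (detergent screen) or 0.0001% Triton X-100; 5.3 nM AmpC reagent; cpd preinc 15 min RT; nitrocefin (800 uM stock) to start; A480 q20 s × 4 min; Activity was normalised to no-enzyme and no-compound control wells.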
FBPA Giardia inh = inhibitors of Giardia lamblia fructose-1,6-bisphosphate aldolase | A8B2U2 | purified Giardia FBPA | Potency, µM (top dose mostly 59.6 µM), inactives show top-dose activity, negative = inhibition, usual class: inhibitors | 0.71% of 290,000 active | AID 2451; further: nearly all actives have a fitted effect of over 55% in size
Target sequence (A8B2U2 whole entry, looked up): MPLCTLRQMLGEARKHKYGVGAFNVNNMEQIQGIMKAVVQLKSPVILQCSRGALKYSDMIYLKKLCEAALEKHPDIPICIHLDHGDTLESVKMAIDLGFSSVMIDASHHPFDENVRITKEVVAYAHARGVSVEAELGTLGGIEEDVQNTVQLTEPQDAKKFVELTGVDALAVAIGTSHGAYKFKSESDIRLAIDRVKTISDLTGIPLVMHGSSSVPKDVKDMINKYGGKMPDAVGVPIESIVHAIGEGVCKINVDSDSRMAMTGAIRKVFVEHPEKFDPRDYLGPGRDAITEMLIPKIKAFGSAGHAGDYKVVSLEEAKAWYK
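40 nM FBPA preincubated 10 min at RT with compound (up to 57.5 uM final), then substrate plus GAPDH/TPI/NAD/arsenate coupling and diaphorase/resazurin added. Fluorescence read after 20 min at RT, 525/598 nm.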
Sm TGR block = inhibitors of Schistosoma mansoni thioredoxin glutathione reductase | Q962Y6 | purified TGR, DTNB reduction, TNB absorbance 405 nm | Potency, µM (top dose mostly 114 µM), for inactives: at the top dose activity change, negative = inhibition, hits mostly inhibitors | 3% of 360,000 active | AID 485364; further: nearly all actives have a fitted effect of over 60% in size
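First, TGR (20 nM dispensed) and NADPH were mixed with compound. Second, a 15 min room-temperature incubation followed. Third, further NADPH and then DTNB were added to start the reaction. Finally, TNB absorbance was monitored kinetically.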
AmpC no deterg = inhibitors of E. coli AmpC beta-lactamase without detergent; AID 485341; P00811; AmpC nitrocefin hydrolysis, absorbance 480 nm, 0.0001% Triton; Potency, µM (highest dose often 57.1 µM), for the others: at the highest dose activity change, negative = inhibition, hits mostly inhibitors; 0.52% of 330,000 active;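 further: plate controls were no compound for no effect and no enzyme for full effect; nearly all actives have a fitted effect of over 20% in size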
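AmpC (5.3 nM in the dispensed reagent) in 20 mM phosphate pH 7.0 with 0.01% (detergent screen) or 0.0001% Triton X-100 was preincubated with compounds for 15 min at room temperature. Nitrocefin was then added from an 800 uM solution, and hydrolysis was followed at 480 nm.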
Numbers without * were called inactive; ? = inconclusive; . = no result shown; ! = not confirmed by another sample; [ ] = another dose, or the depositor's remark. Sampled rows, rich in hits. Any-hit rate of the full collection: about 3.6%. The call rests on the fitted dose curve; in most records, active means well fitted curve in the direction sought with a large enough effect; inconclusive means small, poorly fitted or top-dose-only effect, or another doubt; inactive means no such curve, though single readings can be large; an effect the other way counts as inactive or inconclusive. Unless noted, on the % scale 0 is the no-effect control and ±100 the full control effect; potency means the concentration at half of the fitted maximal effect.

SMILES	AmpC detergent	FBPA Giardia inh	Sm TGR block	AmpC no deterg
Cc1ccccc1OCC(=O)Nc1ccc(S(=O)(=O)N(Cc2ccccc2)c2ccccc2)cc1	4.6%	.	-2.1%	.
CC(=O)Nc1ccc(NC(=O)Cc2ccc(-c3ccccc3)cc2)cc1	2.1%	6.1%	3.0%	13.0%
COc1ccc(S(=O)(=O)Nc2cc3c4c(c2)CCN4C(=O)CC3)cc1C	?	.	-0.8%	-28.8%
O=S(=O)(NCC(c1ccco1)S(=O)(=O)c1ccccc1)c1ccccc1 (stereo unspecified)	0.7%	.	?	.
c1ccc2c(c1)NCC1CCCN21 (stereo unspecified)	-2.7%	-29.9%	31.6µM*	-15.4%
COc1ccc(CCNC(=O)C2CCN(Cc3nc(-c4ccc(OC)c(OC)c4)oc3C)CC2)cc1OC	-6.1%	.	1.5%	.
O=C(CSc1ccc(Cl)cc1)c1ccco1	-4.9%	?	5.62µM*	-30.9%
Cc1c(C(=O)Nc2cccc(C#N)c2)sc2nc3n(c(=O)c12)CCCCC3	6.0%	.	5.62µM*	.
C#CCOCCOCCOCCNc1nc(N2CCN(C(=O)CCCCCCCCCCNC(=O)[C@H](CCCCN)n3cc(CCO)nn3)CC2)nc(N2CCN(C(=O)CCCCCCCCCCNC(=O)[C@H](CCCCN)n3cc(C[C@@H](C)CC)nn3)CC2)n1	5.6%	.	50.1µM*	285.8%
COc1cc(NS(=O)(=O)c2ccc(NC(=O)c3ccco3)cc2)nc(OC)n1	?	-8.0%	5.9%	-17.2%
Cc1ccc(S(=O)(=O)N(CC(=O)NCc2ccco2)C2CCCCC2)cc1	-9.3%	-7.0%	44.7µM*	-15.7%
Oc1ccc(NCc2ccccc2OCc2ccccc2Cl)cc1	2.9%	.	35.5µM*	.
Cc1ccc(C(=O)COC(=O)COc2ccccc2[N+](=O)[O-])s1	-3.4%	.	-16.0%	-32.4%
CCOc1cccc(N2C(=O)CC(N3CCC(C(N)=O)(N4CCCCC4)CC3)C2=O)c1 (stereo unspecified)	?	4.2%	44.7µM*	-13.2%
CCCOc1ccc(C2C(C(=O)c3ccc(C)o3)=C(O)C(=O)N2CCN2CCOCC2)cc1OC (stereo unspecified)	0.1%	-20.6%	39.8µM*	45.2%
CCC1CN(C(=O)N2CCC(C(=O)NCCc3ccc(C)cc3)CC2)c2ccccc2O1 (stereo unspecified)	2.4%	.	-1.0%	.
COc1ccccc1N(CC(=O)NCc1ccco1)S(=O)(=O)c1ccc(C)cc1	?	-13.5%	39.8µM*	-38.6%
CCN(CC)c1ccc(/C=C(/C#N)C(=O)NC(C)C)o1	-13.7%	-12.6%	.	-14.7%
O=C(Nc1ccc(Cl)cc1)/C(=C/c1ccc([N+](=O)[O-])cc1)c1nc2ccccc2s1	-8.6%	-0.4%	-12.7%	-13.3%[2.29 µM]
O=C(Nc1ccc(F)c(Cl)c1)C1CCCN(c2ncnc3onc(-c4ccc(F)cc4)c23)C1 (stereo unspecified)	-7.5%	.	50.1µM*	.
c1coc(-c2nnc(-c3ccco3)nn2)c1	0.8%	.	3.98µM*	-18.3%
COc1ccc(CN2C(=O)NC(=O)/C(=C/c3ccc([N+](=O)[O-])s3)C2=O)cc1	-6.9%	-29.4%	1.12µM*	?
COC1=CC(=O)c2ccccc2C1=O	.	.	.	-8.7%
CCOc1ccc(CCNC(=O)CS(=O)Cc2nc(-c3ccccc3C)oc2C)cc1OCC (stereo unspecified)	0.3%	.	35.5µM*	177.5%
COc1cc(NS(=O)(=O)c2ccc(NC(=S)NC(=O)c3ccco3)cc2)nc(OC)n1	-8.8%	6.6%	31.6µM*	-19.9%
SMILES	AmpC detergent	FBPA Giardia inh	Sm TGR block	AmpC no deterg
Cc1ccc(C(=O)NC2CCCC2)cc1S(=O)(=O)N1CCCCC1	?	5.1%	-10.3%	-8.1%
C#CCOCCOCCOCCNc1nc(N2CCN(C(=O)CCCCCCCCCCNC(=O)[C@H]([C@@H](C)CC)n3cc(CCCCN=C(N)N)nn3)CC2)nc(N2CCN(C(=O)CCCCCCCCCCNC(=O)[C@H](CCCN=C(N)N)n3cc(C[C@@H](C)CC)nn3)CC2)n1	0.1%	.	?	242.2%
CC1=CC(C)[C@H](/C=N/n2c(=O)[nH]c3c([nH]c4ccc(C)cc43)c2=O)C(C)C1 (stereo partly specified)	-5.1%	-4.9%	1.5%	-17.1%
Cc1cccc(-n2c(C)c(-c3ccccc3)[nH]c2=S)c1	-12.2%	21.9%	-12.0%	-58.0%
CCOc1ccc(C(C)=O)cc1N1C(=O)C2C3C=CC(O3)C2C1=O (stereo unspecified)	0.4%	-1.8%	0.708µM*	-12.1%
CCC1CN(C)C2Cc3c([nH]c4ccccc34)C(=O)CC1C2C(=O)OC (stereo unspecified)	-11.9%	-7.7%	44.7µM*	-13.2%
O=C(CSc1ccc(-c2cccnc2)nn1)Nc1ccc(F)c(F)c1	1.9%	-9.3%	5.7%	-28.0%
Cc1ccc(N2CC(NC(=O)Cc3ccc(F)cc3)CC2=O)cc1C (stereo unspecified)	-7.0%	.	6.9%	.
CCN1C(=O)N/C(=C/c2ccc(C)o2)C1=O	-0.7%	?	35.5µM*	-9.6%
O=C(NC1CCOc2ccccc21)C1CCCC1 (stereo unspecified)	5.1%	2.5%	4.0%	-13.7%
O=C1OC2(c3ccc(O)cc3Oc3cc(O)ccc32)c2ccccc21	.	12.8%	.	.
CCCCCCC(=O)N(O)C1CC(=O)N(c2ccc(Br)cc2)C1=O (stereo unspecified)	12.1%	-2.5%	0.708µM*	-37.3%
COc1ccc(Br)cc1CNc1ccc2[nH]c(=O)[nH]c2c1	-6.9%	0.7%	?	-8.9%[2.29 µM]
COc1ccc(N2CCN(c3ccc(-c4nc(-c5cccc(C)c5)no4)cc3[N+](=O)[O-])CC2)cc1	21.2%	.	4.1%	.
S=C(NCc1ccccc1)Nc1ccc2cn[nH]c2c1	-10.6%	-7.3%	39.8µM*	-24.2%
O=C(COC(=O)c1cccc(S(=O)(=O)N2CCc3ccccc32)c1)NCc1ccco1	-5.5%	-8.7%	-29.7%	-20.0%
Cc1ccc(/C=N/NS(=O)(=O)c2ccccc2)o1	?	-0.5%	-12.8%	-6.6%
CN1CCN(C(=O)c2ccc(NS(=O)(=O)c3cccc([N+](=O)[O-])c3)cc2)CC1	-8.1%	.	2.2%	-11.0%
COc1ccc(-n2c(CCC(=O)O)ccc2-c2ccccc2)cc1	9.4%	21.4%	39.8µM*!	-11.1%
COc1cccc(CNC(=O)CCC2CCCN(C(=O)c3ccccc3N(C)C)C2)c1 (stereo unspecified)	3.3%	.	79.4µM*	142.8%
CCC(=O)N(Cc1cc(=O)[nH]c2ccccc12)c1ccccc1	-0.7%	5.8%	-17.6%	-12.1%
COc1ccc(O)c(C(=O)c2cnn(S(=O)(=O)c3ccc(C)cc3)c2)c1	?	.	35.5µM*	-3.0%
Cc1cccc(-c2nc(=S)c3c(n2Cc2ccco2)CCCC3)c1	?	-14.8%	20µM*	-13.5%
CN(C)C(=O)CCC(=O)N1CCCC(C(=O)c2ccc(C(F)(F)F)cc2)C1 (stereo unspecified)	-1.7%	2.8%	14.3%	28.3%
Cc1cccc(-n2c(-c3ccccc3)cn3c4c(=O)[nH]c(=O)n(C)c4nc23)c1	23.3%	.	-2.6%	.
SMILES	AmpC detergent	FBPA Giardia inh	Sm TGR block	AmpC no deterg
CC(C)NS(=O)(=O)c1cc(F)ccc1CN1C(=O)c2cccnc2C1=O	-11.7%	9.8%	2.2%	-0.6%
O=C(O)/C=C/C(=O)Nc1ccccc1-c1ccccc1	8.8%	13.6%	10µM*	-9.9%
C=CCNC1=C(Cl)C(=O)N(c2ccccc2Cl)C1=O	?	-0.6%	44.7µM*	-27.9%
Cc1ccccc1OCCCn1c(CCNC(=O)C2CCCCC2)nc2ccccc21	-5.4%	.	-9.7%	.
Cc1ccc(C(=O)NC(=S)Nc2ccc(Oc3ccc(Cl)cc3)cc2)cc1	-5.4%	1.0%	4.2%	-24.8%
CC(=O)c1ccc(NC(=O)c2cc3sccc3n2Cc2ccc(F)cc2)cc1	13.2%	.	5.0%	.
CCOC(=O)c1ccc(COC(=O)c2ccc3c(c2)-c2ccccc2C3=O)cc1	1.4%	-2.0%	7.5%	-10.9%
